{"source": "PubChem BioAssay (NCATS)", "note": "Inconclusive results are not listed. A number with no mark means an inactive call. The call rests on the fitted dose curve; in most records, active means well fitted cell-killing curve with a large enough effect; inconclusive means small, poorly fitted or top-dose-only effect; inactive means flat fitted curve, though single readings scatter.", "data": [{"test": "qHTS of pediatric cancer cell lines to identify multiple opportunities for drug repurposing: Primary screen for DAOY cells (AID 1347090); further: nearly all actives have a fitted effect of over 55% in size", "details": "DAOY medulloblastoma viability, CellTiter-Glo luminescence, 48 h; series mostly up to 46 µM; activity change, negative = cytotoxic: at the top concentration", "text": "Drug repurposing or repositioning has been offered as a strategy for drug development in oncology programs. This approach has special potential for childhood cancers and other rare or orphan diseases, where the expected return on new drug development has been a disincentive to pharmaceuticals.\nIn this project we exploit the poly-pharmacology of drugs to discover new indications via phenotypic screening of a panel of 19 well-characterized cell lines derived from solid tumors seen in children and adolescents. The goal is to identify approved drugs with previously unrecognized anticancer properties that has the potential to reveal new mechanisms and biological processes involved in carcinogenesis or drug resistance. We employed a titration-based paradigm (quantitative high-throughput screening or qHTS), where all compounds were tested at multiple concentrations for their effect on cell viability. Concentration-response curves (CRCs) were derived directly from the primary screen, and both potency and efficacy values were used to identify compounds with robust bioactivity profiles. We screened the NIH Chemical Genomics Center (NCGC) Pharmaceutical Collection (NPC) and Mechanism Interrogation Plate (MIPE) small molecule collections of approved and investigational compounds against these cell lines; and measured metabolically active cells after 48 hours of compound treatment as a proxy for cell viability.\nAssay Submitter: Nathalia J. Martinez, National Center for Advancing Translational Sciences, National Institutes of Health, Rockville, MD, USA; email: natalia.martinez@nih.gov\n[1] Shen, M et al. Quantitative high-throughput phenotypic screening of pediatric cancer cell lines identifies multiple opportunities for drug repurposing. Oncotarget 2017 Dec 19;9(4):4758-4772. PMID 29435139.\nThe cells were obtained from University of North Carolina (UNC), Pediatric Preclinical Testing Program (PPT), and Coriell Institute (CI).\nqHTS cell viability assay:\nCells were assayed in growth media at a density of 500-1,000 cells/well. Five microliters of cells were dispensed into 1,536-well, white, solid-bottom, TC-treated plates (Greiner Bio One) using a multidrop dispenser and incubated at 37 degrees C, 5% CO2, under a humidified atmosphere for 5 hours. Twenty-three nanoliters of compounds and controls (neutral control DMSO or positive control bortezomib at final concentration of 2.3 µM) were subsequently transferred by Kalypsys pintool. For primary screens, the MIPE collection was tested at 11-point dilutions (final concentrations range from 0.78 nM to 46 µM) and the NPC collection at 8-point dilutions (final concentrations range from 0.59 nM to 46 µM). Compounds tested in follow-up screens were assayed at 11-point dilutions. Cells were incubated for 48 hours, followed by addition of 3 uL of CellTiter-Glo (Promega). After a 15 min incubation at room temperature, samples were analyzed for luminescence intensity using a ViewLux High-throughput CCD imager equipped with clear filters.", "values": [{"compound": "C[C@]12C[C@H](O)[C@H]3[C@@H](CCC4=CC(=O)CC[C@@]43C)[C@@H]1CC[C@@H]2C(=O)CO", "activity change, negative = cytotoxic": "-0.966%"}, {"compound": "CC12CCC(CC1)C(C)(C)O2", "activity change, negative = cytotoxic": "6.53%"}, {"compound": "CC1=C(C/C=C(\\C)CCC[C@H](C)CCC[C@H](C)CCCC(C)C)C(=O)c2ccccc2C1=O", "activity change, negative = cytotoxic": "-6.95%"}, {"compound": "[O-][n+]1cccc(CO)c1", "activity change, negative = cytotoxic": "5.96%"}, {"compound": "CN1CCCCC1CCN1c2ccccc2Sc2ccc(S(C)=O)cc21", "note": "(stereo not given)", "activity change, negative = cytotoxic": "0.649%"}, {"compound": "Cc1cc2c(cc1S(N)(=O)=O)S(=O)(=O)CCC2", "activity change, negative = cytotoxic": "1.21%"}, {"compound": "C=Cc1c(C)c2cc3[nH]c(cc4nc(cc5nc(cc1[nH]2)C(C)=C5CCC(=O)O)C(CCC(=O)O)=C4C)c(C)c3C=C", "activity change, negative = cytotoxic": "-9.91%"}, {"compound": "CC(COc1ccccc1)NC(C)C(O)c1ccc(O)cc1", "note": "(stereo not given)", "activity change, negative = cytotoxic": "12.7%"}, {"compound": "Cc1ncc([N+](=O)[O-])n1CC(O)CCl", "note": "(stereo not given)", "activity change, negative = cytotoxic": "-4.37%"}, {"compound": "c1ccc(CN(CC2=NCCN2)c2ccccc2)cc1", "activity change, negative = cytotoxic": "-2.93%"}, {"compound": "O=c1[nH]cnc2c1ncn2[C@@H]1O[C@H](CO)[C@@H](O)[C@H]1O", "activity change, negative = cytotoxic": "-6.12%"}, {"compound": "CCN(CC)CCNC(=O)c1cc(Cl)c(N)cc1OC", "activity change, negative = cytotoxic": "0.0192%"}, {"compound": "NCCNCCNCCNCCN", "activity change, negative = cytotoxic": "-7.74% [at 9.22 µM]"}, {"compound": "OCc1cc(C(O)CNCCCCCCOCCCCc2ccccc2)ccc1O", "note": "(stereo not given)", "activity change, negative = cytotoxic": "-5.85%"}, {"compound": "NCC(=O)CCC(=O)O", "activity change, negative = cytotoxic": "-0.528%"}, {"compound": "OCC(CO)N[C@H]1C[C@](O)(CO)[C@@H](O)[C@H](O)[C@H]1O", "activity change, negative = cytotoxic": "9.07%"}, {"compound": "C[C@H]1O[C@H](O[C@H]2[C@H](O)[C@@H](O)[C@@H](O[C@H]3[C@H](O)[C@@H](O)[C@H](O)O[C@@H]3CO)O[C@@H]2CO)[C@H](O)[C@@H](O)[C@@H]1N[C@H]1C=C(CO)[C@@H](O)[C@H](O)[C@H]1O", "activity change, negative = cytotoxic": "0.995%"}, {"compound": "CC1(C)OC(=O)NC1=O", "activity change, negative = cytotoxic": "2.85%"}, {"compound": "CCCCC/C(C=O)=C\\c1ccccc1", "activity change, negative = cytotoxic": "14.1%"}, {"compound": "CO/N=C(\\C(=O)N[C@@H]1C(=O)N2C(C(=O)O)=C(CSc3nc(=O)c(O)nn3C)CS[C@H]12)c1csc(N)n1", "activity change, negative = cytotoxic": "3.98%"}, {"compound": "Cn1cc[nH]c1=S", "activity change, negative = cytotoxic": "7.33%"}, {"compound": "O=C(O)CN1C(=O)c2cccc3cccc(c23)C1=O", "activity change, negative = cytotoxic": "7.18%"}, {"compound": "N[C@H](C(=O)O)c1ccc(O)cc1", "activity change, negative = cytotoxic": "10.9% [at 16.1 µM]"}, {"compound": "CN(C)CCN(Cc1ccccc1)c1ccccn1", "activity change, negative = cytotoxic": "9.44%"}, {"compound": "O=S(=O)(O)NC1CCCCC1", "activity change, negative = cytotoxic": "3.61%"}, {"compound": "NC(N)=NCCC[C@H](N)C(=O)O", "activity change, negative = cytotoxic": "-2.71% [at 4.84 µM]"}, {"compound": "CC(=O)CCC(=O)O", "activity change, negative = cytotoxic": "13.9%"}, {"compound": "OCC(O)CN1CCN(c2ccccc2)CC1", "note": "(stereo not given)", "activity change, negative = cytotoxic": "-4.23%"}, {"compound": "CC1(C)S[C@@H]2[C@H](NC(=O)Cc3ccccc3)C(=O)N2[C@H]1C(=O)O", "note": "(tested in a mixture with another compound)", "activity change, negative = cytotoxic": "5.32%"}, {"compound": "CCOc1nc2cccc(C(=O)O)c2n1Cc1ccc(-c2ccccc2-c2nn[nH]n2)cc1", "activity change, negative = cytotoxic": "1.17%"}, {"compound": "O=C(O)[C@@H]1CSCN1", "activity change, negative = cytotoxic": "-11.6%"}, {"compound": "Cc1ccc(C(C)C)cc2c(C)ccc1-2", "activity change, negative = cytotoxic": "11.5%"}, {"compound": "Cc1ncc(COP(=O)(O)O)c(C=O)c1O", "activity change, negative = cytotoxic": "-1.94%"}, {"compound": "C[C@H](NC(CCc1ccccc1)C(=O)O)C(=O)N1CCC[C@H]1C(=O)O", "note": "(stereo not given in full)", "activity change, negative = cytotoxic": "11.2%"}, {"compound": "NC(=O)NC(=O)Cc1ccccc1", "activity change, negative = cytotoxic": "-6.81%"}, {"compound": "CCn1cc(C(=O)O)c(=O)c2cnc(N3CCNCC3)nc21", "activity change, negative = cytotoxic": "0.765%"}, {"compound": "CC1=C(CC(=O)O)c2cc(F)ccc2/C1=C\\c1ccc(S(C)(=O)=O)cc1", "activity change, negative = cytotoxic": "-11.3%"}, {"compound": "CCCCN(CCCC)CC(O)c1cc(Cl)cc2c1-c1ccc(Cl)cc1/C2=C/c1ccc(Cl)cc1", "note": "(stereo not given)", "activity change, negative = cytotoxic": "4.4%"}, {"compound": "O=C(O)c1ccccc1-c1ccc(C(F)(F)F)cc1", "activity change, negative = cytotoxic": "10.3%"}, {"compound": "Cc1cc(O)cc2c1O[C@](C)(CCC[C@H](C)CCC[C@H](C)CCCC(C)C)CC2", "activity change, negative = cytotoxic": "9.59%"}]}]}
